From PubChem BioAssay
VP16 counter: inhibits Gal4-VP16 luciferase reporter, ROR gamma counter-screen; Drosophila S2 Gal4-VP16 UAS-luciferase, luminescence, 20 h; hit rate 3.5% among 310,000; Potency, µM (titrated, usually from 53.6 µM), inactives show at the highest dose activity, negative = inhibition, usual class: inhibitors;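 further: Gal4-VP16 expression switched on by copper sulfate through the metallothionein promoter; nearly all actives have a fitted effect of over 50% in size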
PLK1 PBD inh: PLK1 (human) polo-box domain binding inhibition; P53350; Plk1 PBD binding of FITC phosphopeptide, fluorescence polarization; Potency, µM, without a hit: max response, negative = inhibition, actives largely listed as inhibitors; hit rate 2.8% among 360,000; AID 720504; further: series mostly up to about 57 µM; nearly all actives have a fitted effect of over 65% in size
RORgamma inh: blocks mouse ROR gamma transcriptional activity. P51450. Drosophila S2 Gal4-RORgamma UAS-luciferase reporter, 20 h. Potency, µM (highest dose often 53.6 µM), for inactives: top-dose activity change, negative = inhibition, most hits filed as inhibitors. hit rate 5.4% among 310,000; further: nearly all actives have a fitted effect of over 60% in size
Target sequence (P51450 whole entry, looked up, the tested form may be a part): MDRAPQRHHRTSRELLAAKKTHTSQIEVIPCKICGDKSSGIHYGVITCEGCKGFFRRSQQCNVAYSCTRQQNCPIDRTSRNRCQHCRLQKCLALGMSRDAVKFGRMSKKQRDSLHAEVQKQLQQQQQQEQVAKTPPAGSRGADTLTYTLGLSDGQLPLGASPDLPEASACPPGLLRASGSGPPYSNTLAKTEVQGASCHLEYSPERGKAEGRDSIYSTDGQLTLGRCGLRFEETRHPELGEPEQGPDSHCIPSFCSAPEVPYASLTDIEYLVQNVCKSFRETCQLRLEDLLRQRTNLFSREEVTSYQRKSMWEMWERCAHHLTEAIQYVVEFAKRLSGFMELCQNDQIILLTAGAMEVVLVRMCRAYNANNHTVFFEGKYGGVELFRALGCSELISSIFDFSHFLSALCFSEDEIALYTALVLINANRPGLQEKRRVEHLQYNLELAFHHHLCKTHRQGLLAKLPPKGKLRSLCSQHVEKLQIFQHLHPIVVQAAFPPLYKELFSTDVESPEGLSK
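ROR gamma transcriptional activity was tracked as Gal4-UAS luciferase output in stably transfected Drosophila Schneider cells, with compound added 1 hr before 700 uM copper sulfate induction and a 20 hr ambient-temperature incubation.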
ALDH1A1 inh: ALDH1A1 (human) enzyme inhibition | P00352 | Purified ALDH1A1, NADH fluorescence, propionaldehyde substrate | hit rate 7.3% among 220,000 | Potency, µM (titrated, usually from 75.3 µM), for the others: top-dose activity, negative = inhibition, usual class: inhibitors; active means well fitted inhibition curve with a large enough effect, not every such curve was filed as active; inconclusive means small, poorly fitted or top-dose-only effect, or another doubt; inactive means no such curve, though single readings can be large or run the other way;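 further: plate controls were no enzyme wells and a reference inhibitor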
Sfp inh: Sfp phosphopantetheinyl transferase inhibition; Biochemical Sfp PPTase activity, qHTS; AID 1490; hit rate 3.5% among 310,000; Potency, µM, for the others: largest response in the series, negative = inhibition, hits mostly inhibitors;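 further: the enzyme is Sfp with the accession as filed and its product quenches rhodamine fluorescence; 0% = enzyme reaction without inhibitor and -100% = no enzyme wells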
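Reaction rates are the 30-min fluorescence difference (ex 525, em 598 nm) in wells containing 15 nM Sfp, 5 uM rhodamine-CoA and 12.5 uM BHQ-2-YbbR at pH 7.6 with 10 mM MgCl2.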
* hit, by the source's call; ? = inconclusive; nt = not tested or not shown; ! = not active in a repeat; [ ] = dose if it differs, or a comment. This is a sample that favours compounds with a hit; in the whole collection about 12% have one here. Unless noted, the call rests on the fitted dose curve; in most records, active means well fitted curve in the direction sought with a large enough effect; inconclusive means small, poorly fitted or top-dose-only effect, or another doubt; inactive means no such curve, though single readings can be large; an effect the other way counts as inactive or inconclusive. Unless noted, on the % scale 0 is the no-effect control and ±100 the full control effect; potency means the concentration at half of the fitted maximal effect.

SMILES	VP16 counter	PLK1 PBD inh	RORgamma inh	ALDH1A1 inh	Sfp inh
Cc1cc(C(=O)OCC(=O)NC2CCCCC2C)c2ccccc2n1 (stereo not given)	nt	-11%	nt	nt	nt
O=C(/C=C/Sc1ccccc1)c1ccc(Cl)cc1	14µM*	-16%	?	?	-7%
COC(=O)[C@@]1(Cc2ccccc2)[C@H]2c3cc(C(=O)N4CCCC4)n(CCN4CNCC4=O)c3C[C@H]2CN1C(=O)c1ccccc1	4%	nt	8%	-4%	8%
CC1(C)NC(=O)N(c2ccc([N+](=O)[O-])c(C(F)(F)F)c2)C1=O	16µM*!	4%	?	-12%	4%
COc1ccc(N2C(=O)C(CC(=O)Nc3ccc(Cl)cc3)N(NC(=O)c3cccc(F)c3)C2=S)cc1 (stereo not given)	-6%	-12%	-36%	nt	36%
C=C1c2ccccc2O[C@H](C(=O)OCC)[C@@H]1CC(C)(C)c1ccccc1	14%	nt	9%	-15%	3%
O=C(/C=C/C=C/c1ccccc1)CC1(O)C(=O)N(CCc2ccccc2)c2ccccc21 (stereo not given)	-3%	-2%	?	?	-35%
Cc1ccnc(NC(=O)C2CC(=O)N(c3ccc4c(c3)OCCO4)C2)c1 (stereo not given)	?	-16%	7.9µM*	nt	7%
CC1CCCCN1S(=O)(=O)c1ccc(C(=O)Nc2nnc(-c3ccccn3)o2)cc1 (stereo not given)	5µM*	-8%	2µM*	3%	5%
CC(C)NC(=O)c1ccc2c(=O)n(C3CCCC3)c(=S)[nH]c2c1	?	1%	0.1µM*	0.45µM*	-3%
CCOC(=O)c1cc(OC(C)=O)c2ccc(OC)c(OC)c2c1	nt	4%	nt	nt	nt
CC(C)Nc1nc(Nc2ccc(C(N)=O)cc2)c2sccc2n1	nt	-11%	nt	nt	nt
COCCn1cnc2c1-c1ccc(OC)c(c1)OC/C=C\COc1cccc-2c1	-18%	nt	2%	nt	-25%
Cn1c(SCC(=O)N2CCOCC2)nnc1-c1cccc(NC(=O)c2ccccc2F)c1	-9%	-9%	0%	25µM*	11%
COC(=O)/C=C1\SC(N2CCOCC2)=C(c2ccc(OC)cc2)C1=O	-3%	15µM*	-44%	7.9µM*	-86%
COc1cc2nc(C3CCC3)nc(N3CCN(c4ccccn4)CC3)c2cc1OC	-19%	3%	-19%	8.9µM*	79µM*
O=S(=O)(O)C(c1ccccc1)[C@@H](O)c1ccccc1 (stereo not given in full)	nt	nt	nt	24%[13.5 µM]	nt
Cc1cc(C(=O)N/N=C/c2c(C)[nH]n(-c3ccccc3)c2=O)n[nH]1	?	-9%	10µM*	nt	21%
COc1ccc(NC(=O)CSc2nc(O)cc(=O)[nH]2)c(OC)c1	3%	24µM*	-3%	nt	6%
CN(c1ccccc1)S(=O)(=O)c1ccc(C(=O)Nc2nccs2)cc1	?	0%	-4%	-104%	11%
Cc1cccc(NC(=O)C(C)OC(=O)c2ccccc2NS(=O)(=O)c2cc(C)c(C)c([N+](=O)[O-])c2)c1 (stereo not given)	-2%	5%	35%	-1%	19%
CC(C)OC(=O)CSc1nc(N)c(C#N)c(-c2ccco2)c1C#N	3%	?	-10%	?	56µM*
Cn1c(N)c(C#N)c2c(c1=S)COC(C)(C)C2	6%	-8%	0%	-11%	10%
CCn1c(SCC(=O)Nc2ccccc2)nc2nc3c(cc2c1=O)COC(C)(C)C3	2%	-2%	-25%	nt	5%
CC(=O)Nc1ccc(S(=O)(=O)Oc2ccc(C=O)cc2)cc1	6%	-16%	-1%	28µM*	7%
SMILES	VP16 counter	PLK1 PBD inh	RORgamma inh	ALDH1A1 inh	Sfp inh
O=C(O)c1cncc(C(=O)O)c1	nt	nt	nt	5%[13.5 µM]	nt
Cc1ccc(Nc2nc(N)nc(CN3CCN(Cc4ccc5c(c4)OCO5)CC3)n2)cc1Cl	-13%	-6%	-33%	?	3%
CNc1oc(C)nc1S(=O)(=O)c1ccccc1	3%	?	?	?	32µM*
C=CCSC1=C(C#N)C(c2ccc(OCC)cc2)CC(=O)N1 (stereo not given)	-1%	-19%	-26%	?	79µM*
CN(C)c1nc(Cl)nc2c1nc(Cl)n2C1CCCCO1 (stereo not given)	nt	-3%	nt	nt	nt
Cc1ccccc1NC(=O)/C=C/c1cccs1	?	1%	?	-7%	2%
Cc1ccc2oc(-c3ccc(NC(=O)c4ccncc4)cc3O)nc2c1	4%	-8%	7.1µM*	3%	6%
COc1ccc(-c2cn3c4c(sc3n2)CCCC4)cc1	10µM*	-1%	11µM*	?	79µM*
Oc1c(-c2cc(-c3ccco3)[nH]n2)ccc2ccccc12	14µM*	-5%	6.3µM*	-4%	7%
CC(=O)c1ccc(OCCCC(=O)Nc2ccc3c(c2)OCCO3)cc1	nt	-17%	nt	nt	nt
CC1CCN(C(=O)COc2ccc(Nc3ccccc3)cc2)CC1	4%	-17%	40%	?	12%
CCSc1nnc(NC(=O)CSc2nnc(CNC(=O)c3ccc(OC)c(OC)c3)o2)s1	?	-4%	18µM*	?	-6%
COc1ccc(-c2nc(SC)n(C)c(=O)c2C#N)cc1OC	-17%	-8%	-27%	?	-9%
Cc1nn(CC(=O)NNC(=S)Nc2ccccc2)c(C)c1[N+](=O)[O-]	13µM*	-16%	8.9µM*	-13%	16%
O=C(/C=C/c1cccc([N+](=O)[O-])c1)OCC(=O)N1CCCCC1	nt	-4%	nt	nt	nt
COc1ccc(Cl)cc1NC(=O)CN1CCCCCC1	6%	-16%	10%	18µM*	19%
O=C(CSc1nnc(CNC(=O)c2ccccc2F)o1)Nc1ccc2c(c1)OCCO2	-2%	-13%	-21%	10µM*	4%
O=C(Nc1cccnc1)c1cc(-c2cc(Cl)ccc2O)n[nH]1	12%	-5%	18%	nt	7%
CCOC(=O)Cc1nnc(NC(=O)CCc2ccccc2)s1	-5%	-5%	0%	nt	18%
Cn1cnc(S(=O)(=O)N2CCCCC2c2cc(C(=O)NCc3ccc(F)cc3)no2)c1 (stereo not given)	nt	-9%	nt	nt	nt
O=C(CC12CC3CC(CC(C3)C1)C2)N/N=C\c1ccc[nH]1	16µM*	-1%	7.9µM*	-7%	1%
CC(=O)N(c1ccc2oc(=O)sc2c1)S(=O)(=O)c1ccccc1	-10%	30µM*	-18%	-4%	8.9µM*
CC(=O)N1N=C(c2c(-c3ccccc3)c3cc(Br)ccc3[nH]c2=O)CC1c1ccco1 (stereo not given)	-7%	-18%	22%	nt	40µM*
CCOC(=O)CC(=O)CSc1ncc(C(=O)OCC)c(N)n1	21%	-1%	3%	22µM*	9%
Cc1cccc(C(=O)NC(C(=O)Nc2nc(-c3ccccn3)cs2)C(C)C)c1 (stereo not given)	?	-9%	7.9µM*	3%	-14%
